Only some compounds are listed: those with a hit (about 3.8% of all), similar ones and a draw of the others.
A549 viability = Nrf2 qHTS screen for inhibitors: counterscreen for cytotoxicity; A549 ARE-Fluc cells, CellTiter-Fluor viability, 18-24 h; Potency, µM (highest dose often 46 µM), inactives show top-dose activity change, negative = cytotoxicity, hits mostly inhibitors; 390,000 tested, 0.16% active; note: % is set by controls: 0 for no effect and ±100 for the full control effect
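A549 ARE-Fluc cells in 5% FBS OPTI-MEM, 5000 cells/well, rested 2 h then exposed to compounds in concentration-response for 18-24 h at 37 °C. Viability by CellTiter-Fluor fluorescence (Ex 405/Em 525) after 30 min; luciferase luminescence (BugLite, 15 min, RT) read afterwards.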
IDH1 R132H inh = qHTS for Inhibitors of mutant isocitrate dehydrogenase 1 (IDH1): qHTS. Isocitrate dehydrogenase [NADP] cytoplasmic (Homo sapiens), O75874. IDH1-R132H enzyme, NADPH consumption, diaphorase/resazurin fluorescence. Potency, µM (doses to about 76.6 µM), for the others: top-dose activity change, negative = inhibition, most hits filed as inhibitors. 390,000 tested, 0.093% active. AID 602179, 2012; note: % is set by controls: 0 for no effect and ±100 for the full control effect; nearly all actives have a fitted effect of over 65% in size
Target sequence (O75874 whole entry R132H, stated change not applied): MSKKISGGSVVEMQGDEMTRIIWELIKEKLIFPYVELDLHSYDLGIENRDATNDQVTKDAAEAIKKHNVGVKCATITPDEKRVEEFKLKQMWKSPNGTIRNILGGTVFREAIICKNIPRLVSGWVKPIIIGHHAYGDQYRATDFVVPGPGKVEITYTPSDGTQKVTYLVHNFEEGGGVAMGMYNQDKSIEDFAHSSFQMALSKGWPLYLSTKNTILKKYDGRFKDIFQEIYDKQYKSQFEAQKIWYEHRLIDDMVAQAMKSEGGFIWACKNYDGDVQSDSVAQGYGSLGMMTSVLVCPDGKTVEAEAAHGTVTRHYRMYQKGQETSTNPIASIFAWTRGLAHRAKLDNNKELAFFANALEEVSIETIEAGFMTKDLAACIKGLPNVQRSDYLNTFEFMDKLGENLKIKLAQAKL
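IDH1-R132H (0.5 ug/mL dispensed) in pH 7.5 Tris buffer was preincubated 30 min with compound, then given a substrate mix of 0.016 mM NADPH and 2 mM alpha-KG for 80 min at room temperature; remaining NADPH was read by diaphorase/resazurin fluorescence.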
ELG1 DNA repair = qHTS screen for small molecules that inhibit ELG1-dependent DNA repair in human embryonic kidney (HEK293T) cells expressing luciferase-tagged ELG1. HEK293T ELG1-luciferase reporter, luminescence, 16 h; DNA damage induced by 5-fluorouridine. Potency, µM (doses to about 46.1 µM), for the others: top-dose activity change, negative = inhibition, most hits filed as inhibitors. 330,000 tested, 2.3% active. AID 504467, 2011; note: % is set by controls: 0 for no effect and ±100 for the full control effect; nearly all actives have a fitted effect of over 55% in size
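Quantitative HTS, concentration-response format. 2,000 cells/well co-treated with 5-fluorouridine and compound, 16 hr in 5% CO2 at 37 °C; ONE-Glo luminescence read after 30 min.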
Nrf2 inh = Nrf2 qHTS screen for inhibitors; 360,000 tested, 2.1% active; AID 504444, 2011; Potency, µM (top dose mostly 46 µM), for the others: at the highest dose activity change, negative = inhibition, most hits filed as inhibitors; A549 ARE-Fluc reporter, luciferase luminescence, 18-24 h; note: % is set by controls: 0 for no effect and ±100 for the full control effect; nearly all actives have a fitted effect of over 60% in size
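Nrf2 function is reported as luminescence of an ARE-controlled luciferase in A549 cells. Compounds were tested at several concentrations, and a CellTiter-Fluor read on the same wells flagged cytotoxicity.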
Nrf2 activator = qHTS of Nrf2 Activators. AREc32 ARE-luciferase reporter (MCF7-derived line), luminescence, 24 h. Potency, µM (doses to about 46.1 µM), for the others: at the top dose activation, most hits filed as activators. 410,000 tested, 0.31% active. AID 624171, 2012; note: % of control where 0% means no effect; nearly all actives have a fitted effect of over 65% in size
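ARE activation measured as luciferase luminescence (Steady-Glo, 30 min RT) in AREc32_Fluc cells after 24 hr compound exposure at 37 deg C, 5% CO2; cells seeded overnight at 1000/well in OPTI-MEM, 5% FBS.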
* hit, by the source's call; ? = inconclusive; nt = not tested or not shown; [ ] = dose if it differs, or a comment. Calls come from the whole dose curve; as a rule, active = well fitted curve in the direction sought with a large enough effect; inconclusive = small, poorly fitted or top-dose-only effect, or another doubt; inactive = no such curve, though single readings can be large; an effect the other way counts as inactive or inconclusive. Potency is the fitted concentration of half-maximal effect.

SMILES | A549 viability | IDH1 R132H inh | ELG1 DNA repair | Nrf2 inh | Nrf2 activator
Cc1cccnc1Nc1nc(-c2ccccc2)cs1 | 4% | 1% | ? | ? | 3.2µM*
CCCCc1nn2c(C)c(-c3ccc(OCC)cc3)nc2s1 | -10% | 16% | nt | 6% | 4%
CCn1cc2nc(SCc3ccc(C)cc3)n(CCc3ccccc3)c(=O)c2n1 | ? | 12% | nt | 21µM* | -1%
CC(=O)c1cccc(NC(=O)/C=C/c2ccc(S(=O)(=O)N3CCOCC3)cc2)c1 | -8% | -9% | 23µM* | -25% | 1%
O=C(Cc1ccc([N+](=O)[O-])cc1)N1CCN(c2ccc([N+](=O)[O-])cc2)CC1 | -13% | 6% | -12% | ? | 0%
COc1cc(OC)cc(C(=O)Nc2cc(-c3nc4ccccc4[nH]3)ccc2C)c1 | -19% | 9% | nt | ? | 1%
CCOC(=O)/C=C/C(=O)Nc1ccc(-c2nnc3n2CCCCC3)cc1 | 3% | -2% | 0% | 1% | ?
COc1ccccc1C(=O)NCCC(=O)Nc1ccc(S(=O)(=O)Nc2ncccn2)cc1 | -3% | -6% | ? | 2% | -1%
COc1ccc(S(=O)(=O)N2CCOC2CNC(=O)C(=O)NCCc2ccccc2OC)cc1 (stereo not drawn) | -1% | -4% | -13% | ? | 0%
Cc1ccc(S(=O)(=O)c2[nH]c(-c3ccccc3)nc2SC(C)C(=O)O)cc1 (stereo not drawn) | -2% | -5% | nt | 7% | 0%
CCCN(CCC)c1nc(Cl)nc(NCCN2CCOCC2)n1 | -5% | 5% | 23µM* | ? | 0%
CCC1Oc2ccc(C)cc2N(CC(=O)NCc2ccc(F)cc2)C1=O (stereo not drawn) | -2% | 10% | nt | nt | -1%
O=C(NCCCN1CCOCC1)c1ccc(-n2nc(C(F)(F)F)cc2-c2cccs2)cc1 | ? | 1% | 15µM* | ? | 0%
O=C(O)c1ccc(N=N/C(=N\Nc2ccc(C(=O)O)cc2)c2ccccc2)cc1 | ? | 3% | ? | 5% | -1%
COC(=O)c1cc2c(ccn2-c2ccc(F)cc2)n1CC(=O)N1CCN(C(=O)c2ccco2)CC1 | 4% | 1% | 16µM* | 9% | 0%
CC(=O)c1ccccc1C(=O)N1CCCC(CCC(=O)N2CCN(c3ccccn3)CC2)C1 (stereo not drawn) | 6% | -8% | 23µM* | 2% | 0%
CCOC(=O)C1CCCN(C(=O)c2ccc3c(c2)N(C)C(=O)/C(=C/c2ccccc2Cl)S3)C1 (stereo not drawn) | -14% | -15% | 15µM* | 23µM* | 2%
Cn1c(SCC(=O)N/N=C/c2cc([N+](=O)[O-])ccc2O)nnc1-c1ccccc1 | -3% | 1% | 9.2µM* | -26% | -1%
Cc1ccc(S(=O)(=O)N2CCN(C(=O)c3ccc(OCc4c(C)noc4C)cc3)CC2)cc1 | -8% | 12% | ? | ? | -1%
O=C(Nc1ccc(S(=O)(=O)N2CCCC2)cc1)C1CCN(S(=O)(=O)c2ccc(F)cc2)CC1 | 0% | 5% | -27% | 23µM* | 3%
CC(=O)Oc1ccc2nonc2c1OC(C)=O | -18% | nt | nt | -9% | nt
CN(c1ccccc1)S(=O)(=O)c1cc(C(=O)N2CCN(c3ccccn3)CC2)ccc1Cl | -10% | 1% | 15µM* | ? | 4%
COCCn1c(SCC(=O)Nc2sccc2C(N)=O)nc2cc(Cl)ccc2c1=O | ? | -2% | 23µM* | nt | 3%
CCOC(=O)Cn1cnc2c(nnn2-c2ccc(F)cc2)c1=O | 0% | 6% | 20% | 17% | -2%
S=C(NCc1ccco1)N1CCN(c2cccc(Cl)c2)CC1 | 7% | 3% | -11% | 15µM* | 2%
SMILES | A549 viability | IDH1 R132H inh | ELG1 DNA repair | Nrf2 inh | Nrf2 activator
CCOc1ccc(/C=C/[N+](=O)[O-])c2ccccc12 | ? | -11% | ? | 26µM* | 9%
CN1CCN(C(=O)c2ccccc2NC(=O)c2ccccc2)CC1 | 0% | -1% | 19% | -1% | -1%
CCc1ccc2[nH]c(=O)c(CN(Cc3ccccc3OC)C(=O)Nc3ccccc3OC)cc2c1 | 0% | 0% | 23µM* | -20% | 2%
CCOP(=O)(OCC)c1nc(-c2ccc(Cl)cc2Cl)oc1N1CCCCC1 | ? | -4% | ? | 21µM* | 4%
CCN(CC)CCN(Cc1cc2ccc(C)cc2[nH]c1=O)C(=S)Nc1ccccc1C(=O)OC | ? | -8% | -1% | 27% | 10%
C[C@H](CO)N1C[C@H](C)[C@@H](CN(C)S(=O)(=O)c2ccc(F)cc2)Oc2c(NC(=O)Nc3ccc(C(F)(F)F)cc3)cccc2C1=O | -15% | -11% | ? | 18µM* | 0%
CCOC(=O)c1ccc(-n2c(CCC(=O)O)ccc2-c2ccc(Br)cc2)cc1 | -1% | -21% | nt | -6% | 14%
O=C(COc1ccccc1C(=O)Nc1ccccc1)c1ccc(Br)cc1 | ? | 7% | ? | 21µM* | 0%
Nc1c(-c2ccccc2)c(CSc2nc3ccccc3[nH]2)nn1-c1ccc(Cl)cc1 | ? | -5% | 6.5µM* | ? | 0%
Cc1ccc(Cn2ncc3c(N4CCOCC4)ncnc32)cc1 | -5% | 4% | ? | 2% | 0%
COc1cc(/C=C/c2ccc3cccc(OC)c3n2)c(OC(C)=O)c([N+](=O)[O-])c1 | 9.2µM* | 8% | ? | 26µM* | 7%
CC(C(=O)NC1CCCC1)N(C(=O)Cn1nnc(-c2ccc(F)cc2)n1)c1ccccc1F (stereo not drawn) | -15% | 3% | 16µM* | ? | 0%
CCOC(=O)N1CCC(NC(=O)c2c(C)nn(-c3cccc(C)c3)c2-n2cccc2)CC1 | -1% | 10% | nt | ? | 4%
Oc1ccc(-c2nn[nH]n2)c2cccnc12 | 3% | nt | nt | 2% | nt
Cc1ccc(-n2c(COCC(=O)O)nc3cccnc32)cc1 | 3% | 8% | nt | nt | 0%
COC(=O)c1ccc2c(c1)N(CC(=O)Nc1cccc(C(F)(F)F)c1)C(=O)c1ccccc1S2 | -6% | -19% | nt | nt | -1%
O=[N+]([O-])c1cc2ccccc2c(O)c1O | nt | 22% | nt | nt | 12%
Cc1ccccc1Cn1c(CN2CCN(c3cc(Cl)ccc3C)CC2)nc2c1c(=O)[nH]c(=O)n2C | 2% | -16% | nt | 3% | 0%
COC(=O)c1sc2c(c1C)c(=O)n(-c1ccccc1)c(=O)n2CC(=O)Nc1cccc(C)c1 | -11% | -3% | nt | nt | -1%
Fc1ccc(-c2noc3ncnc(NC4CCCCC4)c23)cc1 | 3% | 26% | nt | -25% | 0%
CCN(CC)S(=O)(=O)c1ccc(OC)c(NC(=O)c2sc3ccccc3c2Cl)c1 | -4% | 6% | nt | 10% | -1%
